The text below walks through data of PubChem BioAssay (NCATS).

SMILES strings stand for the structures. Values joined by “and” are separate entries in the source; they are usually repeats but may differ in a detail not shown here. Equal values may be shown once. Results filed as inconclusive are left out. Active and inactive are the calls of the source. Calls come from the whole dose curve; as a rule, active = well fitted curve in the direction sought with a large enough effect; inconclusive = small, poorly fitted or top-dose-only effect, or another doubt; inactive = no such curve, though single readings can be large; an effect the other way counts as inactive or inconclusive.
Potency is the fitted concentration of half-maximal effect.

One assay deals with astro (control astrocytes). The experiment in a line: Drug repurposing screens with cells derived from glioblastoma tumor samples (AID 1345199). Note: nearly all actives have a fitted effect of over 40% in size. The note with it: viability, ATP luminescence, 48 h; series mostly up to 45.9 µM. The gist of the method:
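Four patient lines of CD133+ GBM neurospheres were screened at several concentrations; hits were retested in those lines plus three slower-growing GBM lines, using 48-hour treatment and ATP-based viability.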
With `NCCCNCCCCNC(=O)C(O)NC(=O)CCCCCCN=C(N)N` (centres undefined), the Potency result was “inactive”.

For `C=CCNC1=C2C[C@@H](C)C[C@H](OC)[C@H](O)[C@@H](C)/C=C(\C)[C@H](OC(N)=O)[C@@H](OC)/C=C\C=C(/C)C(=O)NC(=CC1=O)C2=O`, the Potency is 1.26 µM (active). As to `CCCOc1ccc2nc(NC(=O)OC)sc2c1`, the Potency is 6.31 µM (active). On the same count and under the same terms, next, `COc1cc(C[C@@H]2NCCc3cc(O)c(O)cc32)cc(OC)c1OC`: “inactive”. Same read-out and setting: in the case of `CCCCCCCCCCCCCCCC(=O)OC[C@@H](COP(=O)([O-])OCC[N+](C)(C)C)OC(=O)CCCCCCCCCCCCCCC` it was “inactive”.

For `CN1CC(O)c2cc(N=NC(N)=O)c(O)cc21` (centres undefined), the Potency entry was “inactive”. The same measure, in the same setting: in the case of `O=C(O)c1cccc(/C=C2/C[C@@H]3[C@@H](/C=C/[C@@H](O)C4CCCCC4)[C@H](O)C[C@@H]3O2)c1` it was “inactive”. The same measure, in the same setting: next, `O=C(Nc1ccc(/C=C/c2ccc(NC(=O)c3cc(S(=O)(=O)O)c4cccnc4c3O)cc2S(=O)(=O)O)c(S(=O)(=O)O)c1)c1cc(S(=O)(=O)O)c2cccnc2c1O`: “inactive”; `Cc1ccc(/C(=C\CN2CCCC2)c2cccc(/C=C/C(=O)O)n2)cc1`: 22.4 µM (active); `CON=C1C[C@]2(C[C@@H]3C[C@@H](C/C=C(\C)C[C@@H](C)/C=C/C=C4\CO[C@@H]5[C@H](O)C(C)=C[C@@H](C(=O)O3)[C@]45O)O2)O[C@H](/C(C)=C/C(C)C)[C@H]1C`: 17.8 µM (active) and 20 µM (active).

For the compound `C/C=C1\NC(=O)[C@H]2CSSCC/C=C/[C@H](CC(=O)N[C@H](C(C)C)C(=O)N2)OC(=O)C(C(C)C)NC1=O` (some centres undefined), the Potency was 0.708 µM (active).

Tested on in a further assay: not listed separately
As to the kind of experiment: qHTS assay to identify inhibitors of the type 1 interferon - major histocompatibility complex class I in skeletal muscle: Counter screen cell viability and HiBit confirmation (AID 1347412). Note: nearly all actives have a fitted effect of over 60% in size. The note with it: iHSKM muscle cells + IFN-b, HiBiT or CellTiter-Glo, 24 h; HiBiT. The gist of the method: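 CRISPR HLA-B*08:01-HiBit immortalized human myoblasts (C25cl48) stimulated with 4 ng/ml IFN-beta and compounds (12-point 1:3, top 46 uM final) for 24 h at 37 C. Duplicate plates read by HiBit lytic luminescence or CellTiter Glo ATP.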
(In general: In qHTS, concentration-response curves come from the screen itself.)
For the compound `COC(=O)Nc1cc(Nc2cc(NC3CC3)c3ncc(C#N)n3n2)c(Cl)c(N2CCN(C)CC2)c1`, the Potency is 7.01 µM (active). Still for that read-out and setting: in the case of `C=CCNC1=C2C[C@@H](C)C[C@H](OC)[C@H](O)[C@@H](C)/C=C(\C)[C@H](OC(N)=O)[C@@H](OC)/C=C\C=C(/C)C(=O)NC(=CC1=O)C2=O` it was 0.0701 µM (active).

Turning to `N#Cc1ccnc(Nc2cc(C3CCN(C4COC4)CC3)cc(N3CCC(F)(F)C3)n2)c1`, the Potency was 3.52 µM (active).
